# Data published in PubChem BioAssay.
# Unmarked numbers belong to inactive results. How the calls were made is not given here.
# Target: Pantothenate synthetase (Mycobacterium tuberculosis (strain ATCC 25618 / H37Rv)) (UniProt P9WIL5)
# Experiment: Recombinant Mtb pantothenate synthetase (PanC) inhibitors, coupled enzyme, confirmatory (AID 375);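 further: 0% = full reaction with vehicle and 100% = no enzyme background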
# Details: coupled enzyme assay; at 10 µM, hits give high values
# Pantothenate synthetase (Mycobacterium tuberculosis (strain ATCC 25618 / H37Rv)), sequence (P9WIL5 whole entry, looked up): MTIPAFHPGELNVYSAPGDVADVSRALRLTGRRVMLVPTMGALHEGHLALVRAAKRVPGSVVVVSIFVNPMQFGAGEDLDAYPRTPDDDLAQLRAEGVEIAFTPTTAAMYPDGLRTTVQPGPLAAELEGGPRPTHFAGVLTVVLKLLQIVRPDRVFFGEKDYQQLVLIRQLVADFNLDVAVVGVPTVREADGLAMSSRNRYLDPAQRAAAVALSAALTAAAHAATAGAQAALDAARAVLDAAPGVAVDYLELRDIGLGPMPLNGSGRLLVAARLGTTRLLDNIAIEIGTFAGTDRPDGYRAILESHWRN
row,Compound,inhibition
1,O=C(COC(=O)c1ccccc1C(=O)c1ccccc1)c1ccco1,0%
2,CCOC(=O)N1CCN(c2c(NCCCOC(C)C)c(=O)c2=O)CC1,4%
3,O=C(NCCC1=CCCCC1)c1cc2c(s1)CS(=O)(=O)C2,1%
4,Cc1c(-n2c(CN3C(=O)c4ccccc4C3=O)nc3ccccc3c2=O)c(=O)n(-c2ccccc2)n1C,0%
5,CN(c1ccc(OCc2nnc(-c3ccccc3)o2)cc1)S(=O)(=O)c1ccccc1,0%
6,Cn1c(=O)c2c(nc(NCc3ccc4c(c3)OCO4)n2Cc2ccccc2F)n(C)c1=O,3%
7,O=C(CCC(=O)OCCCC(F)(F)C(F)(F)F)NC1CCCCC1,0%
8,CC(=O)c1cccc(-n2nnnc2SCC(=O)N2CCCC2)c1,5%
9,CN(CC(=O)Nc1ccc2c(c1)OCCO2)S(=O)(=O)c1ccc(Br)s1,6%
10,CCC(C)NC(=O)C1c2cc(OC)c(OC)cc2C(=O)N(C)C1c1ccc(OC)cc1 (stereo unspecified),0%
11,O=C(CCS(=O)(=O)c1cccc2nonc12)Nc1cccc2c1CCCC2,1%
12,CCS(=O)(=O)N1CCC(C(=O)NC2CCCCCCC2)CC1,1%
13,CC(C)n1nc(C(=O)Nc2nc3ccc(S(C)(=O)=O)cc3s2)c2ccccc2c1=O,0%
14,Cc1cccc(C2CC(c3ccc(Cl)cc3)Nc3nc(N)nn32)c1 (stereo unspecified),0%
15,O=C(Nc1c(C(=O)NCc2ccco2)cnn1-c1ccccc1)c1ccc(F)cc1,2%
16,CCCNC(=O)C1CC(=O)N(c2ccc(OCC(=O)Nc3cc(C)cc(C)c3)cc2)C1 (stereo unspecified),0%
